Among the data in ChEMBL document CHEMBL4513216, “Probing the Open Global Health Chemical Diversity Library for Multistage-Active Starting Points for Next-Generation Antimalarials” (ACS Infect Dis, 2020) are INHIBITION values, retold here.

Out of some 69,000 compounds screened, about 8,600 (12%) showed an effect of 50% or more. Only a selection was taken, and strong results are over-represented in it overall.

This experiment relates to Plasmodium berghei. In words: Screen against P. berghei liver stage (PbLuc), transformed with Luciferase, at 10uM. In kind it is functional, HepG2. As to conditions: tested at 10 uM.
As for `CC(=O)N1CC2(CCN(c3nccc4ccccc34)CC2)CC1C(=O)O` (stereo not drawn), the INHIBITION worked out at 29.2%. Then `CC(CNC(=O)c1c[nH]nn1)Oc1ccc(Cl)cc1` (stereo not drawn), with 51.6%; and `O=C1C(Nc2nccn3cnnc23)CCCN1c1ccccc1Cl` (stereo not drawn), with 24.3%.

As for `Cc1nc(N2CCN(C)CC2)ncc1C(=O)N1CCCCCC1`, the INHIBITION was 51.7%.

Turning to `N#Cc1cc(Cn2cnc(C3CCC3)cc2=O)ccc1F`, the INHIBITION stood at 74.3%. As to `CC(C)Cc1noc(C2CCN(C(=O)c3cccs3)CC2)n1`, the INHIBITION is given as 17%. Regarding `Nc1nccnc1CC1CCCN(Cc2c[nH]c3ccccc23)C1` (stereo not drawn), the INHIBITION stood at 24.8%. Consider `O=C(c1c[nH]cn1)N1CCC(F)(F)C2(CCN(c3cnccn3)C2)C1` (stereo not drawn), for which the INHIBITION is reported as 52.3%. Then `O=C(NC[C@]1(O)CN(Cc2ccccc2F)C[C@H]1O)c1cscn1`, with 14.5%.

In the case of `C=Cn1ncc(CN2C[C@@H]3C[C@@H](O)CN3C[C@@H]2Cc2ccccc2)c1C`, the INHIBITION is listed as 42.6%. For the molecule `CC(C)C(N)C1=NC(=C2N=CN=N2)NO1` (stereo not drawn), the INHIBITION came out at 8.11%. As for `CC(C)N(C)S(=O)(=O)c1ccc2c(c1)CCN(C(=O)c1cnccn1)C2`, the INHIBITION came to 28.8%. Then `COc1ccc2c(c1)CCCN2Cc1nc(C)c(C)o1`, with 19.8%; and `CN(C)c1cc(C(=O)N2CCCCC2Cn2cccn2)ccn1` (stereo not drawn), with 17.5%. Then `Cc1cc(N2CCCC(N(C)C)C2)n2nccc2n1` (stereo not drawn), with 55.4%; and `Cc1ccc2c(c1)C(N1CCOCC1)CC21CCNCC1` (stereo not drawn), with 38.5%; and `CCn1nc(C)cc1NC(=O)CCn1nc(C)c(Br)c1C`, with 31.7%. In the case of `COCCN1CCc2cc(C(=O)N(C)C)c(NC(C)C)nc2CC1`, the INHIBITION is recorded as 18.1%. As for `O=C(NCC(=O)N1CC2(CCCC2)c2c(F)cccc21)C1CC1`, the INHIBITION is on record as 40.5%.

Take `CCC[C@H]1CN(c2cncc(C(=O)N3CCCCC3)n2)C[C@@H]1N(C)C`: the INHIBITION is -12.2%. Then `CSCC[C@@H](CO)Nc1ccc(-c2nc(-c3ccccc3C)no2)cn1`, with 36.5%. Then `Cc1csc(NC(=O)CN(C)CC2CCCN2c2cccnn2)n1` (stereo not drawn), with 48.5%; and `CCN(CC)S(=O)(=O)c1ccc(C(=O)NC(C)(C#N)C2CC2)cc1` (stereo not drawn), with -5.1%.

As to `CN(C)CCNC(=O)C1Cc2nc(-c3ccccc3)sc2N1CC1CC1` (stereo not drawn), the INHIBITION was 24.3%. As for `CN1CCc2c(C#N)c(NCC3CCCO3)n3cnnc3c2C1` (stereo not drawn), the INHIBITION was -1.45%. Turning to `COc1ccc(CN2C[C@H]3CN(Cc4ccncc4)C(=O)[C@H]3C2)cc1`, the INHIBITION was determined as 22.3%. Then `CC1CCC(O)(CSc2nnnn2C)CC1` (stereo not drawn), with 4.52%; and `Cc1cnc(C(=O)N2C[C@H](N3CCOCC3)[C@@H]3OCCC[C@@H]32)cn1`, with 45.7%.

In the case of `Cc1cc2[nH]c(=O)oc2cc1S(=O)(=O)N1CCCC(N(C)C)CC1` (stereo not drawn), the INHIBITION was determined as 11.6%. Consider `Cc1ccccc1-n1cc(C2=CCN(CCN3CCOCC3)CC2)cn1`, for which the INHIBITION is listed as 19.4%. Then `Cc1noc(C2CCN(Cn3cc(Br)cn3)CC2)n1`, with -47%; and `CC1(C2CCN(CCCC(=O)O)CC2)CN(Cc2ccccc2)C(=O)O1` (stereo not drawn), with 7.52%. Then `CC(C)C(=O)Nc1cc(C(=O)NC2CC(C)(C)NC(C)(C)C2)nn1C`, with 44.6%; and `O=C(CCc1ccsc1)Nc1cnccc1O`, with -3.43%. Then `Cn1nccc1-c1ncc2c(c1C(=O)O)CCN(Cc1ccncc1)C2`, with 20.1%; and `CN1CC(C(=O)NCc2cccnc2-n2cccn2)CC1=O` (stereo not drawn), with -37.7%; and `COc1cc(N2CCC3(CCN(Cc4csc(C)n4)C3)CC2)ncn1`, with 55.7%. For the molecule `c1nc2c(c(NC3CCc4ncnn4C3)n1)CCC2` (stereo not drawn), the INHIBITION is on record as 76.7%.

Consider `O=C(CC1CC1)NCc1cn2c(n1)CN(CC1CC1)CC2`, for which the INHIBITION came out at 9.67%. Then `Cc1csc([C@H]2C[C@H]3CN(Cc4cc(C)on4)CC[C@@H]3O2)n1`, with 46.6%. Then `CCOc1ccccc1C(=O)NCCc1ccoc1`, with 32.4%; and `Cc1cc(Cc2ccc(S(=O)(=O)N3CCSCC3)cc2)c(=O)[nH]n1`, with 13.2%. For `Cc1ccc2nnc(C(=O)NCCCn3cccn3)nc2c1`, the INHIBITION was 26.8%.

Take `CC(C)Nc1cccc(CNC(=O)N2CCC(N3CC=CC3)C2)c1` (stereo not drawn): the INHIBITION was 19.4%.

For the molecule `Fc1ccc(NCc2ccncc2)c(OC(F)F)c1`, the INHIBITION amounted to 73.2%. Consider `C[C@]1(O)CN(CC(=O)N2CCCC2)CC[C@@H]1Oc1cccc(F)c1`, for which the INHIBITION is 41.2%.

Take `COc1cc(C(=O)N2CC3(CCNCC3)c3cc(Cl)ccc32)ccn1`: the INHIBITION is reported as -17.1%. As for `Cc1cnn(CC(C)NCc2ccc(OCc3cccnc3)cc2)c1` (stereo not drawn), the INHIBITION is reported as 58.5%.

Turning to `Cc1cc(N2CCC(O)CC2)nc(C)n1`, the INHIBITION came out at 41%. Then `Cc1ccc(OCCCNC(=O)CN(C)c2ccc(C#N)cn2)cc1`, with 49.3%. For the molecule `Cc1cnc(N2CCC3(CC2)CC3C(=O)NCC2CC2)nc1` (stereo not drawn), the INHIBITION was found to be 16.9%. Then `CS(=O)(=O)N1CCOCC2(CN(Cc3ccco3)CCO2)C1` (stereo not drawn), with 3.47%; and `O=C(c1cc[nH]n1)N1CC[C@@H]2CN(Cc3cccnc3)S(=O)(=O)[C@@H]2CC1`, with 76.4%; and `Cc1nc(CC2CCCN(Cc3nc4ccccc4c(=O)[nH]3)C2)no1` (stereo not drawn), with 45.2%. Then `O=c1ccc2c([nH]1)CCN(S(=O)(=O)c1ccc3c(c1)OCCO3)C2`, with 26%; and `COc1ccc(Oc2cccnc2)cc1CN1CCCC1`, with 49.4%. Then `CC(=O)Nc1nc(CN2CCCCC2Cn2cncn2)cs1` (stereo not drawn), with 0.411%.

In the case of `Cc1noc(C)c1C(=O)N1CCC(c2cc3cnccc3[nH]2)CC1`, the INHIBITION is 13.335%. Then `COc1ccc(S(=O)(=O)Nc2cccnc2-n2cncn2)cc1C`, with 1.56%. Then `CCOCCc1nc(-c2cnn3c(C)cc(C)nc23)no1`, with 10.6%; and `Cc1cc(C(=O)NS(C)(=O)=O)ccc1I`, with 52%. Then `CN1CC2(CCC(C(=O)N3CCOCC3)CC2)Oc2ccccc2C1=O` (stereo not drawn), with -3.58%; and `Cn1ccc(C(=O)N2C[C@@H]3CCN(c4cnccn4)C[C@@H]3C2)n1`, with 24%.

With `CC(=O)NC1CCN(c2cnc(C3CCNCC3)cn2)CC1`, the INHIBITION came to 18.3%.

On to `CCOCCSc1nnc(-c2cn(CC)nc2OCC)n1C`, for which the INHIBITION was 1.95%. Take `Fc1ccc(CNCCn2cccn2)c(F)c1`: the INHIBITION is on record as -13.3%.

As for `Cc1nc(-c2cc(C(=O)N3CCN(C)CC3)c3ccccn23)cn1C`, the INHIBITION stood at 52.3%. Turning to `O=C1CC[C@H]2[C@H](CCN2c2ncccn2)N1c1ccccc1`, the INHIBITION is 55.4%. As to `c1cnc(N2CCOCC3(CCCN(c4nncs4)C3)C2)cn1` (stereo not drawn), the INHIBITION was 72%. Then `Cc1cc(CNC2CCCN(Cc3noc(C4CC4)n3)C2)on1` (stereo not drawn), with 46.2%; and `Cc1nc(C)c(CN2CCC(N(C)Cc3noc(C4CC4)n3)C2)s1` (stereo not drawn), with -19.9%; and `CCCn1c(N2CCCC2)nc2c(C)nn(C)c2c1=O`, with 44.05%.

Regarding `O=C1COc2cc(C(=O)NS(=O)(=O)c3cccc(Cl)c3)ccc2N1`, the INHIBITION is recorded as 47%. `Cc1cc(CN2CC[C@H]3C[C@@H](C)O[C@@H]3C2)no1`: the INHIBITION was found to be 50.9%.

In the case of `O=C(O)c1ccccc1-n1cnc(CN2CCCc3ccccc32)c1`, the INHIBITION was determined as 23%. Turning to `CCCc1cc(C(=O)N(C)Cc2ccc(OC)c3ncccc23)n(C)n1`, the INHIBITION is 67.9%. For the molecule `CSc1ncccc1C(=O)NCCC(O)c1cccs1` (stereo not drawn), the INHIBITION is given as 26%. Then `CCN(CC)C1COc2c(cc(Br)c(C)c2C)C1=O` (stereo not drawn), with 47.1%. Regarding `CN(CCc1ccccc1)c1cnn(CC(=O)N2CCOCC2)c(=O)c1`, the INHIBITION worked out at 20.2%.

As to `CC(C)COCCNC1CCN(c2ccccn2)CC1`, the INHIBITION is listed as 41.4%.

Turning to `Cc1nn(C)c(Cl)c1C1CCCN1C(=O)c1ccnc(N(C)C)c1` (stereo not drawn), the INHIBITION was determined as -65.3%. Then `Cc1ccnc(NCc2cn3c(C)csc3n2)n1`, with -125%; and `CC(CO)Nc1ccc(-c2nc(Cc3ccc(F)cc3)no2)cn1` (stereo not drawn), with -37.6%; and `Cc1cc(N2CCCC(N(C)C)C2)n2nc(C)cc2n1` (stereo not drawn), with -1.16%. Consider `CC(C)Nc1cccc(CC2CCN(S(C)(=O)=O)CC2)n1`, for which the INHIBITION is 41.2%.

For `COCCCN(Cc1cc(O)nc2ccccc12)C(=O)NC(C)C`, the INHIBITION is given as 33%.

On to `CC(=O)N1CC2(CCN(c3ccc4ccccc4n3)CC2)CC1C(=O)O` (stereo not drawn), for which the INHIBITION was 44%.

`CCCC1CN(CCOc2ccccc2)C(=O)c2cccnc2O1` (stereo not drawn): the INHIBITION stood at 44.2%. Then `CNC(=O)[C@H]1C[C@@H]2CN(S(=O)(=O)c3cccc(C)c3)C[C@@H]2N1C`, with 50.7%; and `COc1ccccc1CN1CCCCC1c1n[nH]cc1-c1cc(C)no1` (stereo not drawn), with 24.8%. Consider `O=C(c1ccccn1)N1Cc2nccn2CC(CN2CCOCC2)C1` (stereo not drawn), for which the INHIBITION was 38.7%.

In the case of `Cc1ccc(C(=O)N2CCc3nc4c(C)csc4c(=O)n3CC2)cn1`, the INHIBITION is on record as 57.5%. Then `Cc1cc(O)c(OCC(=O)Nc2nc3c(s2)CCCCC3)cn1`, with 54.9%; and `COc1cccc(OC2CN(C(=O)c3cc(CC(C)C)nn3C)C2)c1`, with 79.2%. Then `CC(C)CN1CC(O)CN(S(=O)(=O)c2ccccc2)CC1=O` (stereo not drawn), with 10.1%.

For `Cc1cc(F)ccc1N1CCC(N2C[C@@H](C)[C@@](C)(O)C2)CC1`, the INHIBITION came to 54.4%. Then `CCn1cnnc1C1CCN(C(=O)COCCc2ccccc2)CC1`, with 32%; and `O=C(CN1CCC(c2cc(=O)n3c(n2)CCCCC3)C1)N1CCCCC1` (stereo not drawn), with 1.5%. Consider `CN(Cc1cccc(-n2cccn2)c1)c1cc(N2CCCC2)nc(N)n1`, for which the INHIBITION amounted to 93.9%. Then `COCc1noc(-c2ccc(N3CCCCC3CCCO)nc2)n1` (stereo not drawn), with 35.8%. Then `COc1ccc(CN2CC[C@H](NC(C)=O)[C@@H](O)CC2)c(OC)c1`, with 35.3%. Then `O=S(=O)(c1cn[nH]c1)N1CCCC(O)(CN2CCOCC2)CC1` (stereo not drawn), with 13.125%; and `Cc1nc2ccccc2c(=O)n1CCC(=O)N1CCCC1`, with 17.36%; and `CN(C)CCN1CCOCC2(C1)CN(Cc1ccsc1)CCO2` (stereo not drawn), with 25.6%. Regarding `O=C(NCCCc1ccncc1)C1CCCN(Cc2ccco2)C1` (stereo not drawn), the INHIBITION was 19.5%. As for `Cc1cc(-c2ccccc2C(=O)O)nc(C2CCCN2S(C)(=O)=O)n1` (stereo not drawn), the INHIBITION came to 12.8%. For `CCc1[nH]ncc1C(=O)N1CCCC(n2cc(C)cn2)C1` (stereo not drawn), the INHIBITION was -12.2%. Then `CS(=O)(=O)N(Cc1ccon1)c1cccc(Br)c1`, with -11.9%. Then `Fc1cccc(-c2noc3c2CN(Cc2cncn2C2CC2)CC3)c1`, with 33.3%. With `Cc1cc(CN(C)C(=O)C(c2cccnc2)N2CCOCC2)n[nH]1` (stereo not drawn), the INHIBITION was 51.7%. Then `O=C(CC1C=CCC1)N1CCc2ncnc(NCc3ccon3)c2CC1` (stereo not drawn), with 34.5%; and `Cc1noc(C(C)N2CCN(c3ncnc4ccccc34)CC2)n1` (stereo not drawn), with 51.3%; and `CC(CN1CCOCC1)NC(=O)c1cc(Cl)c2c(c1)OCO2` (stereo not drawn), with 29.8%.
